This is a sample that favours compounds with a hit; in the whole collection about 5.2% have one here.
TrxR1 inh: qHTS Assay for Inhibitors of Mammalian Selenoprotein Thioredoxin Reductase 1 (TrxR1): qHTS; AID 588453, 2011; recombinant rTrxR1, NADPH fluorescence consumption, selenite substrate; 390,000 compounds, 1% hits; Potency, µM (series often up to 114 µM), actives largely listed as inhibitors; further: nearly all actives have a fitted effect of over 65% in size
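Rat TrxR1 (90 nM in the dispensed reagent) was pre-reduced with 400 uM NADPH for 5 min at room temperature, then incubated with compound for 15 min. After 400 uM selenite was added, NADPH fluorescence (Ex 340/Em 450 nm) was followed for 8 min.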
PLK1 PBD block: qHTS for Inhibitors of PLK1-PDB (polo-like kinase 1 - polo-box domain): Primary Screen | AID 720504, 2013 | Plk1 PBD binding of FITC phosphopeptide, fluorescence polarization | Serine/threonine-protein kinase PLK1 (Homo sapiens), P53350 | Potency, µM, hits mostly inhibitors | 360,000 compounds, 2.8% hits; further: series mostly up to about 57 µM; nearly all actives have a fitted effect of over 65% in size
Target sequence (P53350 whole entry, looked up, the tested form may be a part): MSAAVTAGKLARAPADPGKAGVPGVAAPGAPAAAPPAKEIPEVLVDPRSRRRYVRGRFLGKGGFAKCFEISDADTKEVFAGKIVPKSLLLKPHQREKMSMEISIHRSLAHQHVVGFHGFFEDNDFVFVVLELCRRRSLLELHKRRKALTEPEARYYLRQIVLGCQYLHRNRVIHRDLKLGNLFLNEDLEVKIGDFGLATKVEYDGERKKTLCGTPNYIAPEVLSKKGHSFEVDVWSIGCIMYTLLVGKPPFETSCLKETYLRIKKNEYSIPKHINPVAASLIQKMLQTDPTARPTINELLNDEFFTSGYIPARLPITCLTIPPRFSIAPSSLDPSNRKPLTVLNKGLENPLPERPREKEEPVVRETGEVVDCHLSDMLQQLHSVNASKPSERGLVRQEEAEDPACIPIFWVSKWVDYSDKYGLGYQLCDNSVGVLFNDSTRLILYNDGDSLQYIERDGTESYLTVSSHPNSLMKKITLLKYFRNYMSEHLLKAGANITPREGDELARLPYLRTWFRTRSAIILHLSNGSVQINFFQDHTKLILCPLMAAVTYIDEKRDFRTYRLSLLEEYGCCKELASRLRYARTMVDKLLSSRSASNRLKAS
VDR inh: Inhibitors of the vitamin D receptor (VDR): qHTS. Vitamin D3 receptor (Homo sapiens), P11473. Potency, µM, most hits filed as inhibitors. 400,000 compounds, 0.93% hits. VDR-SRC2-3 peptide fluorescence polarization, 2 h
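Signal is fluorescence polarization, reporting how far test compounds block the interaction of VDR with the SRC2-3 coregulator peptide after a 2 h room-temperature incubation.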
Sfp inh: qHTS Assay for Inhibitors of Bacillus subtilis Sfp phosphopantetheinyl transferase (PPTase); 4'-phosphopantetheinyl transferase ffp (Bacillus subtilis), Q9F4F7; Biochemical Sfp PPTase activity, qHTS; Potency, µM, actives largely listed as inhibitors; 310,000 compounds, 3.5% hits;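 further: the enzyme is Sfp with the accession as filed and its product quenches rhodamine fluorescence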
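Fluorescence-quenching assay: 15 nM Sfp-PPTase preincubated 15 min at room temperature with compound, then 5 uM rhodamine-CoA and 12.5 uM BHQ-2-labelled YbbR peptide added. Fluorescence (ex 525/em 598 nm) read at start and after 30 min; difference gives rate.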
TrxR1 substrate: qHTS Assay for Substrates of Mammalian Selenoprotein Thioredoxin Reductase 1 (TrxR1): qHTS | Thioredoxin reductase 1, cytoplasmic (Rattus norvegicus), O89049 | purified TrxR1 substrate turnover, NADPH consumption readout | Potency, µM (top dose mostly 114 µM) | 390,000 compounds, 0.01% hits | AID 588456, 2011; further: nearly all actives have a fitted effect of over 50% in size
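Rat TrxR1, dispensed at 90 nM, was prereduced with 400 uM NADPH (final) for 5 min at ~22 deg C, then incubated with compound 15 min before 400 uM selenite. A first-read NADPH fluorescence drop versus no-compound background flagged substrates.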
IDH1 R132H inh: qHTS for Inhibitors of mutant isocitrate dehydrogenase 1 (IDH1): qHTS; IDH1-R132H enzyme, NADPH consumption, diaphorase/resazurin fluorescence; Potency, µM (top dose mostly 76.6 µM), actives largely listed as inhibitors; 390,000 compounds, 0.093% hits; AID 602179, 2012; further: nearly all actives have a fitted effect of over 65% in size
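IDH1-R132H (0.5 ug/mL dispensed) in pH 7.5 Tris buffer was preincubated 30 min with compound, then given a substrate mix of 0.016 mM NADPH and 2 mM alpha-KG for 80 min at room temperature; remaining NADPH was read by diaphorase/resazurin fluorescence.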
TbPYK confirm: qHTS of Trypanosoma Brucei Inhibitors: Confirmatory Assay for Cherry-picked Compounds. AID 720569, 2013. recombinant TbPYK, Kinase-Glo ATP luminescence. Potency, µM (top dose mostly 76.9 µM), most hits filed as inhibitors. 890 compounds, 67% hits. shares compounds with PLK1 PBD block; further: nearly all actives have a fitted effect of over 70% in size
TbPYK orthogonal: qHTS of Trypanosoma Brucei Inhibitors: Orthogonal Assay for Cherry-picked Compounds; recombinant TbPYK, ADP-Glo luminescence, 60 min; shares compounds with PLK1 PBD block; Potency, µM (titrated, usually from 76.9 µM), usual class: inhibitors; 890 compounds, 62% hits; further: nearly all actives have a fitted effect of over 75% in size
Of the large screens only hits and unclear results are named; the others gave an inactive call (follow-up assays come after a bar, where shown). The call rests on the fitted dose curve; in most records, active means well fitted curve in the direction sought with a large enough effect; inconclusive means small, poorly fitted or top-dose-only effect, or another doubt; inactive means no such curve, though single readings can be large; an effect the other way counts as inactive or inconclusive.

Clc1ccc(CSc2nccn2Cc2ccccc2)cc1	none | TbPYK confirm 1.3µM | TbPYK orthogonal 1.1µM
COc1ccccc1NC(=O)N(C)C[C@@H]1OCc2cn(nn2)CCCC(=O)N([C@H](C)CO)C[C@H]1C	none (no result: TrxR1 inh, VDR inh, Sfp inh, TrxR1 substrate)
Cc1ccc(S(=O)(=O)/N=C2/C=C(C3C(=O)CC(C)(C)CC3=O)C(=O)c3ccccc32)cc1	TrxR1 inh 18µM, PLK1 PBD block 7.5µM, VDR inh inconclusive, Sfp inh inconclusive | TbPYK confirm inactive | TbPYK orthogonal inactive
CCCC(=O)NC1=C(Cl)C(=O)c2ccccc2C1=O	TrxR1 inh 0.4µM, PLK1 PBD block 3µM, VDR inh 7.9µM (no result: Sfp inh) | TbPYK confirm 7.1µM | TbPYK orthogonal 7.1µM
O=C1NC(=O)C2C3C=CC(C3)C12 (stereo not drawn)	none (no result: TrxR1 inh, PLK1 PBD block, TrxR1 substrate, IDH1 R132H inh)
CC(C)(C)c1ccc(C(=O)N/C(=C\c2ccco2)C(=O)Nc2ccccc2C(=O)O)cc1	TrxR1 inh inconclusive, Sfp inh 50µM | TbPYK confirm inconclusive | TbPYK orthogonal inactive
N#C/C(=C\c1ccc(C(=O)O)cc1)c1ccccn1	none | TbPYK confirm inconclusive | TbPYK orthogonal inactive
CC(=C/C(=O)O)/C=C/c1ccc([N+](=O)[O-])cc1	none
CCOc1c(Br)cc(C(=O)Nc2cccc(S(=O)(=O)N3CCOCC3)c2)cc1OC	none (no result: TrxR1 inh, VDR inh, Sfp inh, TrxR1 substrate)
COC(=O)c1nc(-c2ccc(C)cc2)[nH]c1C(C)(C)C	none (no result: TrxR1 inh, VDR inh, Sfp inh, TrxR1 substrate, IDH1 R132H inh)
CCc1ccc(S(=O)(=O)c2cn(CC(=O)Nc3cccc(C)c3)c3ccc(Cl)cc3c2=O)cc1	none (no result: PLK1 PBD block, Sfp inh)
Cc1cc(NS(=O)(=O)c2ccc(NC(=O)/C=C/c3ccc(C)o3)cc2)nc(C)n1	TrxR1 inh 28µM, PLK1 PBD block 8.4µM, VDR inh inconclusive, Sfp inh 3.5µM | TbPYK confirm 7.9µM | TbPYK orthogonal 11µM
ClCc1cc2ccccc2nc1Cl	none
O=C1ON=C(c2ccc([N+](=O)[O-])cc2)/C1=C/c1ccccc1O	TrxR1 inh 18µM, PLK1 PBD block 1.7µM, VDR inh 79µM, Sfp inh 40µM | TbPYK confirm inconclusive | TbPYK orthogonal inactive
COc1ccc(C2NC(=O)c3sc(=S)n(-c4ccccc4)c3N2)cc1 (stereo not drawn)	PLK1 PBD block inconclusive, VDR inh 79µM, Sfp inh 50µM | TbPYK confirm 7.1µM | TbPYK orthogonal 13µM
O=C(O)c1ccccc1-c1ccc(C=c2sc3nc4cc(Br)cnc4n3c2=O)o1	PLK1 PBD block inconclusive (no result: TrxR1 inh, VDR inh, Sfp inh, TrxR1 substrate, IDH1 R132H inh) | TbPYK confirm 14µM | TbPYK orthogonal 16µM
O=S(=O)(Nc1cc(Sc2cccc3cccnc23)c(O)c2ccccc12)c1ccc(F)cc1	TrxR1 inh 22.4µM, PLK1 PBD block 1.5µM, VDR inh 22.4µM, Sfp inh 10µM | TbPYK confirm 1.41µM | TbPYK orthogonal 2.24µM
COc1ccc(C(=O)N2CCC(C(=O)Nc3ccc(OC)cc3OC)CC2)cc1	IDH1 R132H inh inconclusive (no result: PLK1 PBD block, Sfp inh)
CCOC(=O)c1c(C)oc2ncnc(N3CCN(c4ccccc4F)CC3)c12	none (no result: PLK1 PBD block, Sfp inh)
CCCn1c(C)nc2c(NCCN(C)C)nc(C)nc21	none (no result: TrxR1 inh, PLK1 PBD block, VDR inh, TrxR1 substrate, IDH1 R132H inh)
